Screen size: about 69,000 compounds; about 950 (1.4%) showed an effect of 50% or more. This excerpt belongs to a sample that is enriched for strong results.
System: Mycobacterium tuberculosis
Assay: Cornell M. t heat shock assay; further: in the data most compounds retested in dose-response had high values
Format: functional, organism-based
Set-up: dose or concentration left out as unconfirmed

| SMILES | Percent Effect [%] |
| --- | --- |
| Cn1cnc2c1CCN(Cc1csc(-c3ccc(F)cc3)n1)C2 | 1.572 |
| Cc1ccc2nc(C3CCCN3Cc3nnc(C)s3)[nH]c2c1 (configuration not stated) | -8.638 |
| Fc1ccc(F)c(CN2CCC(c3cnccn3)CC2)c1 | -4.596 |
| Cc1cc(C2CCCN(CC(=O)Nc3nc4c(s3)CCC4)C2)n[nH]1 (configuration not stated) | 104 |
| CC(=O)Nc1nccn1Cc1ccccc1Cl | 63.7 |
| CCOCCCn1c(NC(=O)c2cnn(C)c2)nc2ccccc21 | 44.67 |
| CC(=O)NCCc1cc2nc(-c3ccncc3)ccn2n1 | 1.137 |
| CCOc1ccc2nc(CN3CCC(CN)C3)ccc2c1 (configuration not stated) | 106.9 |
| CCCc1nc(N2CCN(CC)CC2)c2c(n1)c(C)nn2CC | -31.53 |
| c1nnc(Nc2cncc(C3CCCN3CC3CC3)n2)s1 (configuration not stated) | 103.4 |
| COCCN1CCN(c2ccc3ccc(C(=O)NC4CC4)cn23)CC1 | -14.38 |
| Cc1cnnn1Cc1ncn2c1CN(Cc1cccs1)CCC2.O=C(O)C(F)(F)F | 1.772 |
| CCOc1ccccc1-c1cc(N)[nH]n1.Cl | -11.82 |
| CSc1ccc(C(=O)N2CC(=O)N(CC3CC3)CC(O)C2)cc1 (configuration not stated) | 13.44 |
| CC(=O)N1C[C@@H]2CN(Cc3cccnc3)CCO[C@@H]2C1.O=C(O)C(F)(F)F.O=C(O)C(F)(F)F | -47.04 |
| Cc1ccc(OCCN(C)Cc2nccn2C)c(C)c1 | 55.39 |
| c1ccc(CCN2CCCC2c2ccnc(Nc3ncccn3)n2)cc1 (configuration not stated) | 91.35 |
| Cc1cccnc1CN(C)C(C(=O)O)c1ccc(C(C)(C)C#N)cc1 (configuration not stated) | 35.15 |
| CC(C)CN1CC[C@H]2OCC[C@@H](C(=O)N3CCCO3)[C@@H]2C1.O=C(O)C(F)(F)F | -22.87 |
| CN1CCOC(CNCc2csc(C3CCCCC3)n2)C1 (configuration not stated) | -18.06 |
| Cc1nc(CN2CCO[C@@H]3CN(Cc4cccs4)C[C@@H]3C2)cs1.O=C(O)C(F)(F)F.O=C(O)C(F)(F)F | -15.47 |
| CN(Cc1nc2ccccc2n1C)CC1CCCN1c1cccnn1 (configuration not stated) | 101.2 |
| CCC(=O)N1CCN(C(=O)CCn2cccn2)CC1 | 10.75 |
| COCC(=O)N1CCC(c2cc3ncccc3c(O)n2)CC1 | 10.22 |

| SMILES | Percent Effect [%] |
| --- | --- |
| COCC1c2nnn(CC3CC3)c2CCN1C(=O)c1ccnnc1 (configuration not stated) | -6.272 |
| O=C(O)C(F)(F)F.O=C([C@@H]1CCO[C@@H]2CCN(CCc3ccccc3)C[C@@H]21)N1CCCC1 | -24.53 |
| CN(C)CCN1CCC2(CC1)CN(Cc1cccnc1)C(=O)CO2.O=C(O)C(F)(F)F.O=C(O)C(F)(F)F.O=C(O)C(F)(F)F | 8.81 |
| CCC1CN(C(=O)c2ccc(=O)[nH]n2)CCC(=O)N1Cc1ccccc1 (configuration not stated) | 3.349 |
| CS(=O)(=O)N[C@@H]1CCO[C@]2(CCN(C(=O)c3cscn3)C2)C1 | -9.704 |
| CC(C)c1nc2c(n1C)CCN(Cc1nc(-c3ccoc3)no1)C2 | -1.716 |
| Cl.c1cncc(CNCc2cccs2)c1 | 5.045 |
| Cc1cccc(CN2C(=O)C[C@@H]3[C@@H]2CCN3Cc2ccsc2)n1.O=C(O)C(F)(F)F.O=C(O)C(F)(F)F | -5.235 |
| O=C(O)CCC(=O)Nc1nn(Cc2ccccc2Cl)cc1Cl | 2.15 |
| CC1(C)CC(N(Cc2cccnc2)Cc2cccc(F)c2)CC(C)(C)N1.O=C(O)CC(O)(CC(=O)O)C(=O)O | -20.05 |
| COc1ccc(Cl)cc1CS(=O)(=O)Cc1noc(C)n1 | -24.6 |
| CC(C)c1cc(NC(=O)CN2CCCC2Cn2cncn2)on1 (configuration not stated) | -8.042 |
| Cc1nc(CNCc2cccc(OC34CCCN(CC3)C4)c2)n[nH]1 (configuration not stated) | -9.099 |
| Cc1cc(C)c2[nH]c(C)c(CC(=O)N(C)CCN(C)C)c2c1.O=C(O)CC(O)(CC(=O)O)C(=O)O | -5.156 |
| Cl.Nc1ncc(-c2csc(NC(=O)C[C@H]3COCCN3)n2)cn1 | -19.35 |
| O=C(Cc1cccc(Cl)c1)N[C@@H]1CCNC[C@H]1O | -8.967 |
| Cc1ccnc(N2CCCC(c3noc(C(C)C)n3)C2)n1 (configuration not stated) | 12.21 |
| COc1ccc(Oc2ncccc2C(F)(F)F)cc1CN1CCCC1 | 7.068 |
| Cc1cccc(CN(Cc2ccccn2)Cc2ncc(C(C)(C)C)o2)c1 | 77.52 |
| COc1ncccc1CN1C[C@H]2C[C@@H](C(=O)NCC3CC3)N(C)[C@H]2C1.O=C(O)C(F)(F)F.O=C(O)C(F)(F)F.O=C(O)C(F)(F)F | -0.5017 |
| Cc1ncsc1CN1C[C@H](C(=O)NCC2CC2)[C@@H]2CCO[C@@H]2C1.O=C(O)C(F)(F)F | -4.533 |
| Cc1ccc(C)c(S(=O)(=O)NCCNc2ccc(-n3cccc3)nn2)c1 | 35.9 |
| CCCNC(=O)Cn1c(-n2nc(C)cc2C)nc(CCC)cc1=O | 96.63 |
